Compound activity as filed in PubChem BioAssay.
rCAG binder – binders of r(CAG) RNA repeats, primary screen, biochemical, fluorescence | actives 1.3% (n = 370,000) | r(CAG) RNA repeat, TO-PRO-1 dye displacement fluorescence | inhibition, % at 3 µM;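 active = inhibition above the plate cutoff, the mean of all test compounds on that plate plus 3 SD, cut at about 35% in these data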;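 also: 0% = DMSO alone and 100% = 100 µM mitoxantrone as full dye displacement; higher means more dye released from RNA so lower well fluorescence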
Myeloid diff MLP – induction of myeloid progenitor differentiation, primary screen, cell-based, flow cytometry, MLPCN library | ER-HoxA9 myeloid progenitors, lysozyme-GFP differentiation | calls only at 10 µM | actives 1% (n = 360,000) | AID 624256, 2012;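 active = normalized GFP-positive differentiation at or above the plate's own cutoff, the solvent-only control mean plus 3 SD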;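 also: cells exposed to compound for four days before flow analysis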
NR3A LBD binder – binders of NR3A ligand-binding domain, primary screen, biophysical, differential scanning fluorimetry, uHTS. NR3A LBD differential scanning fluorimetry, Tm shift; 0% = protein alone, 100% = glycine-bound protein. AID 1259313, 2017. actives 2.5% (n = 340,000). Glutamate receptor ionotropic, NMDA 3A (GRIN3A) ligand-binding domain. Tm shift relative to glycine control, % at 25 µM;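 active = melting temperature shift of at least 10% of the positive control shift, at one fixed dose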
MPTP inh – mitochondrial permeability transition pore inhibitors, primary screen, biochemical, isolated mouse mitochondria, absorbance; AID 602449, 2012; Ca2+ swelling absorbance, 30 min; inhibition, % at 10 µM; actives 1.4% (n = 360,000);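 active = inhibition of 50% or more, scaled per plate between neutral and stimulator controls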;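 also: 0% = DMSO wells given calcium and 100% = 1 mM EGTA wells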
FAS TE block – FAS thioesterase domain inhibitors, primary screen, biochemical, fluorescence intensity, uHTS; Fatty acid synthase (Homo sapiens), P49327; actives 0.67% (n = 360,000); recombinant FAS-TE, OMFH fluorogenic substrate, fluorescence endpoint; inhibition, % at 15 µM;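 active = compounds whose normalised, plate-corrected inhibition of enzyme fluorescence in the single-dose primary screen is 50% or more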;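 also: 0% = DMSO with enzyme and 100% = substrate without enzyme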
* hit, by the source's call; i = inactive; / = not tested or not shown; + = active, no number. Rows were chosen to be rich in hits. Some 5.7% of all compounds tested hit in one or more screens of this group.

SMILES	rCAG binder	Myeloid diff MLP	NR3A LBD binder	MPTP inh	FAS TE block
CCOC(=O)COc1cc(-n2c(=S)[nH]c3cc(OC)c(OC)cc3c2=O)c(Cl)cc1Cl	13.8	i	12.6*	4.7	10.6
Cc1cc(-c2csc(NC(=O)c3ccc(C#N)cc3)n2)c(C)n1Cc1ccco1	59.4*	i	4.2	-0.4	8.7
O=c1c2sc3nc(N4CCOCC4)c4c(c3c2ncn1-c1ccccc1)CCCC4	7.7	i	-1.5	-3.0	42.5
Cc1cc2c(SCc3ccccc3Cl)nc(N)nc2nc1C	23.8	+	1.5	-0.4	-10.3
COc1ccc(Cl)cc1Nc1ncnc2sc(C)c(S(=O)(=O)N3CCC(C)CC3)c12	1.9	i	10.4*	1.2	14.1
COC(=O)C1=C(C)N(C)C(=NCc2ccc3c(c2)OCO3)NC1c1cccc(Cl)c1 (stereo not given)	10.2	/	/	/	/
COc1cc(/C=C2/C(=N)N3N=C(CC(=O)N4CCOCC4)SC3=NC2=O)ccc1OCc1ccccc1F	/	i	-0.7	-2.6	-7.4
COc1ccc(C2CC(c3cccs3)=NN2C(=O)CCCC(=O)O)cc1OC (stereo not given)	3.9	i	/	-0.5	-6.9
CC(C)=C[C@H]1C[C@H](C)[C@H]2CC[C@H](C)c3c(O[C@@H]4OC[C@@H](O)[C@H](O)C4O)c(O)c(C)c1c32 (stereo not given in full)	2.7	i	28.8*	1.7	16.9
C[C@H](CO)N1C[C@H](C)[C@@H](CN(C)S(C)(=O)=O)Oc2ccc(NC(=O)CCC(F)(F)F)cc2C1=O	-3.3	i	-0.2	1.2	-12.7
COc1cc([N+](=O)[O-])ccc1NC(=O)NCCCN1CCCC1=O	0.5	i	2.1	-0.6	0.0
CC(C)(C)c1ccc(-c2nnc(SC3CCOC3=O)n2Cc2ccccc2)cc1 (stereo not given)	-3.3	i	13.1*	0.7	15.9
CCCCNC(=O)c1ccc2nc(CC)c(N(CC)CCOC)n2c1	-0.5	i	/	-2.3	-4.0
O=c1c2ccccc2oc2c1ccc1ccccc12	/	i	18.1*	-2.2	7.7
CN(C)c1ccc(/C=C/c2ccncc2)cc1	-7.7	+	0.0	1.1	-9.4
C#CCN1C(=O)[C@]2(OC[C@@H]3Cc4ccccc4[C@@H]3C=C2C)c2ccccc21	4.7	/	/	/	/
Cc1ccc2oc(C(=O)Nc3ccc(S(=O)(=O)Nc4onc(C)c4C)cc3)c(C)c2c1	13.3	i	-0.8	-1.2	-1.3
COc1ccc(S(=O)(=O)N2CCCCCC2)cc1C(=O)Nc1cccc(C)n1	0.3	i	23.2*	-0.1	13.3
Cc1cccc(N=C2NC(=O)/C(=C/c3cccn3C)S2)c1C	7.0	i	-3.7	3.0	2.5
O=C(CSc1nnc(-c2ccccc2)n1-c1ccc(Cl)cc1)c1ccc(Cl)cc1	6.4	/	/	/	/
Cc1cc(C(=O)N/N=C/c2ccc([N+](=O)[O-])s2)c2ccccc2n1	8.6	+	-5.8	3.6	-4.1
O=S(=O)(c1ccc(Cl)cc1)N1CCN(C(=S)NCC2CCCO2)CC1 (stereo not given)	-5.1	i	11.1*	0.4	-1.8
Cc1ccc(NC(=O)CCCCCN2C(=O)c3ccccc3C2=O)nc1	-2.2	i	-2.2	-0.1	-2.4
Cc1cc(C(=O)N/N=C/c2ccc([N+](=O)[O-])cc2)c2ccccc2n1	1.9	+	6.0	1.9	-1.4
CN(CC(=O)Nc1ccc(F)cc1[N+](=O)[O-])C1CCS(=O)(=O)C1 (stereo not given)	-0.4	i	2.6	-3.0	-13.4
SMILES	rCAG binder	Myeloid diff MLP	NR3A LBD binder	MPTP inh	FAS TE block
Cc1ccc(NC(=O)c2ncn(CC(=O)NCc3nc4ccccc4[nH]3)n2)cc1C	4.0	i	16.8*	-0.5	-4.4
COCc1[nH]nc2c1C(c1ccc(C)cc1)N(Cc1ccccc1)C2=O (stereo not given)	0.7	/	/	/	/
COc1ccc(CCN2CCC(CN3C(=S)NC[C@@H]3Cc3ccccc3)CC2)cc1OC	5.5	/	/	/	/
COc1ccc(/C=C2\CC/C(=C\c3ccc(OC)c(OC)c3)C2=O)cc1OC	1.1	i	16.1*	-21.3	5.2
CC1=C(C(=O)N(C)C)CC(CC(=O)NCC2CCCCC2)C(=O)N1CCCN1CCCC1=O (stereo not given)	-0.9	i	/	0.1	-9.0
CC1(C)CC(=O)c2c(O)c(-c3ccccc3)c(=O)n(-c3ccccc3)c2C1	-1.1	i	11.5*	0.2	-7.3
O=C(Nc1ccc(F)cc1)OCc1cn(Cc2ccccc2C(F)(F)F)nn1	-1.3	/	/	/	/
Oc1cccc(-c2nc3ccccc3s2)c1	3.7	i	-2.2	3.6	6.1
C=CCNC(=O)C1CCC(CNc2nc(=S)[nH]c3ccccc23)CC1 (stereo not given)	-1.8	i	1.4	-0.1	0.8
Cc1cc(-c2cccs2)c2c(N)c(C(=O)c3ccc4c(c3)OCO4)sc2n1	2.3	+	20.6*	0.3	-10.6
CC(C)Cn1c(=O)c2ccccc2n2c(SCC(=O)N3c4ccccc4CC3C)nnc12 (stereo not given)	-0.5	i	20.5*	-0.1	-3.9
CC(C)c1[nH]nc2c1C(c1cccc(C(F)(F)F)c1)NC2=O (stereo not given)	-0.2	/	/	/	/
O=C(CCS(=O)(=O)c1ccccc1)Nc1ccc(-c2nc3ccccc3s2)c(O)c1	9.0	i	14.9*	8.2	-4.9
Cc1ccccc1NCC(=O)N/N=C/c1c(C)c(C(=O)c2ccc(Cl)cc2)n2ccccc12	1.9	i	12.1*	0.7	14.5
C=C(C)Cn1c(SCCN2CCOCC2)nc2c1c(=O)[nH]c(=O)n2C	-2.9	i	-1.0	-0.9	-6.3
CCOC(=O)c1sc(Nc2nc3c(OC)cccc3s2)cc1C	16.1	i	22.1*	46.1	17.4
CCCn1c(O)c(/C=C2\C=NN=C2c2ccccc2)sc1=S	17.8	i	15.8*	20.8	-90.6
O=C(Nc1ccc(-c2nc3ccccc3s2)c(O)c1)C1=COCCO1	12.2	i	36.5*	-1.9	-8.2
O=c1c(N=Nc2ccc(O)cc2)c(-c2ccccc2)[nH]n1-c1ccc([N+](=O)[O-])cc1	5.4	+	-3.0	28.6	5.4
CC(=O)c1cc(-c2ccccc2)n(CC(=O)NCc2ccc(F)cc2)c1C	4.9	/	/	/	/
C[C@H](CO)N1C[C@H](C)[C@@H](CN(C)C(=O)NC2CCCCC2)Oc2ccc(NS(=O)(=O)c3ccc(F)cc3)cc2C1=O	-5.2	i	-2.3	0.5	-8.6
CCC(C)(C)C(=O)N1CCC(C(=O)NC2CCCc3ccccc32)CC1 (stereo not given)	-2.5	/	/	/	/
CC(C)NC(=O)c1ccc2c(=O)n(C3CCCC3)c(=S)[nH]c2c1	-0.7	i	-2.4	3.3	-3.8
